Measurements published in PubChem BioAssay.
Unmarked numbers belong to inactive results. Where a call stands in place of a potency, no number is given. For some assays here: Potency and affinity values are given separately. The source made the active and inactive calls. Unless noted, the rule behind the calls is not given here.

Key:
[1] = antimalarial activity against Dd2 strain (AID 2302;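 active = growth inhibition above 50% at the single 2 µM test dose, taken to imply half-maximal potency below 2 µM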); conditions: P. falciparum Dd2 in RBCs, LDH growth readout, 72 h; at 2 µM; active compounds read high
[2] = HepG2 cytotoxicity, primary screen, cytotoxicity control for P. falciparum antimalarial project, cell-based, ATP luminescence (AID 2303;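 active = inhibition above 50%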); conditions: HepG2 viability, 24-48 h, at 10 µM, active compounds read high
[3] = molecular target: L-lactate dehydrogenase (Plasmodium falciparum (isolate CDC / Honduras)) (UniProt Q27743); experiment: PfLDH activity inhibition – cell lysate, 3D7 strain, counter-screen for P. falciparum growth inhibition project (AID 2304); conditions: P. falciparum 3D7 crude extract, LDH APAD/NBT absorbance; at 2 µM; active compounds read high
[4] = inhibition of 3D7 malaria parasite growth – strain 3D7 (AID 2306); conditions: P. falciparum 3D7 erythrocytic growth, LDH absorbance, 72 h; at 2 µM; active compounds read high
[5] = molecular target: Calcium-dependent protein kinase 1 (Plasmodium falciparum (isolate 3D7)) (UniProt P62344); experiment: PfCDPK1 kinase inhibitors, biochemical, TCAMS library (AID 1159585; cut-off not given, nearly all actives have IC50 up to about 0.98 µM;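 note: inhibitors leave more ATP so luminescence rises with inhibition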); conditions: recombinant PfCDPK1, Kinase-Glo ATP depletion luminescence
[6] = molecular target: Plasmodium falciparum protein kinase 6 (PK6, PF3D7_1337100) (UniProt Q8IDW1); experiment: PfPK6 kinase inhibitors, biochemical, TCAMS library (AID 1159586); conditions: recombinant PfPK6, Kinase-Glo ATP depletion luminescence
[7] = molecular target: Protein kinase 7 (PK7), Plasmodium falciparum 3D7 (PF3D7_0213400) (UniProt Q7YTF7); experiment: inhibition of Plasmodium PK7 catalytic activity – biochemical, TCAMS antimalarial set, Kinase-Glo luminescence (AID 1159587); conditions: recombinant PfPK7, Kinase-Glo ATP depletion luminescence
[8] = molecular target: Calcium-dependent protein kinase 4 (Plasmodium falciparum (isolate 3D7)) (UniProt Q8IBS5); experiment: PfCDPK4 kinase inhibitors, biochemical, TCAMS library (AID 1159588; cut-off not given, nearly all actives have IC50 up to about 0.91 µM); conditions: recombinant PfCDPK4, Kinase-Glo ATP depletion luminescence
Sequence of Calcium-dependent protein kinase 4 (Plasmodium falciparum (isolate 3D7)) (Q8IBS5 whole entry, looked up): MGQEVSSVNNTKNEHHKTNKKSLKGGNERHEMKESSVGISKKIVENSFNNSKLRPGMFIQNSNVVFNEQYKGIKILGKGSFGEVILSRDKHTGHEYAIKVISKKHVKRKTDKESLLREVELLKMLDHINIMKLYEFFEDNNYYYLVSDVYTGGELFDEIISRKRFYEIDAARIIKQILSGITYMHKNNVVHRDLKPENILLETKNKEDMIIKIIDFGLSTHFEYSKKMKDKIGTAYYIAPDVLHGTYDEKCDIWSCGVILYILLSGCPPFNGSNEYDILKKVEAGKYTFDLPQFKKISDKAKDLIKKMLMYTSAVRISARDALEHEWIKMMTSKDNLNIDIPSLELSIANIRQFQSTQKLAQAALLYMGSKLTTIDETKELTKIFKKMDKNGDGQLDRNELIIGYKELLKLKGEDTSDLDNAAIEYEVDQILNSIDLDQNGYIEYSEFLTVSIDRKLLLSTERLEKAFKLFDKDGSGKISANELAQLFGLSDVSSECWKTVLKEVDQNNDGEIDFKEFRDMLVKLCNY

Sequence of Calcium-dependent protein kinase 1 (Plasmodium falciparum (isolate 3D7)) (P62344 whole entry, looked up): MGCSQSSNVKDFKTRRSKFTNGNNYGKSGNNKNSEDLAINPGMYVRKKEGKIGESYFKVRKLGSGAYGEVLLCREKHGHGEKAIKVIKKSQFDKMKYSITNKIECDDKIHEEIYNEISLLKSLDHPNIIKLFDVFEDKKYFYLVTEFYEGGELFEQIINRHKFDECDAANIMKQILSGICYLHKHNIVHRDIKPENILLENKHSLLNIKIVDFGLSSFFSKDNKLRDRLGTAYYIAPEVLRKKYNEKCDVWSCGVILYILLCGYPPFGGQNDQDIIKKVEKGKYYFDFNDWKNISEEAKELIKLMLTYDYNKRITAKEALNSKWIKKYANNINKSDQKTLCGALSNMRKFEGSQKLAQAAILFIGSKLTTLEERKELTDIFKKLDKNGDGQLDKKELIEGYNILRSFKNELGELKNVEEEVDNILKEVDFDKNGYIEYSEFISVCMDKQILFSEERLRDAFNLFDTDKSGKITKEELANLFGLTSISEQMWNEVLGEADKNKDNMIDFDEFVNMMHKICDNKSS
Sequence of L-lactate dehydrogenase (Plasmodium falciparum (isolate CDC / Honduras)) (Q27743 whole entry, looked up): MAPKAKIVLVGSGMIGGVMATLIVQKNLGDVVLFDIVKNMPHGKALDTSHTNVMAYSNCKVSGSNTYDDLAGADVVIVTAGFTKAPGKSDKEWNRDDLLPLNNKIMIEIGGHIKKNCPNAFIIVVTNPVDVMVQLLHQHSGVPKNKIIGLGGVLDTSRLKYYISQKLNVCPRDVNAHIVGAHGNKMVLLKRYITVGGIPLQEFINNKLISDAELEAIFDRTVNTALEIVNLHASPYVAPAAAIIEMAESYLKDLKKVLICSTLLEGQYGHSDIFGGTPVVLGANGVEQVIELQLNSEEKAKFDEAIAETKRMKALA
Sequence of Plasmodium falciparum protein kinase 6 (PK6, PF3D7_1337100) (Q8IDW1 1-305): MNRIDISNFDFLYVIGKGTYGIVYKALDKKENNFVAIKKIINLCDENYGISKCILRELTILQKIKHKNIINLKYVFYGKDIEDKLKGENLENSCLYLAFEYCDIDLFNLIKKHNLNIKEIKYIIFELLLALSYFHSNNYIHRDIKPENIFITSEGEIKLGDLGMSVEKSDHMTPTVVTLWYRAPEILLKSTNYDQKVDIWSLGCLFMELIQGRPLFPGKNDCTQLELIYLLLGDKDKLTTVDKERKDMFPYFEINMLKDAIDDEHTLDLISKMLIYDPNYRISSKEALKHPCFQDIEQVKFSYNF
Sequence of Protein kinase 7 (PK7), Plasmodium falciparum 3D7 (PF3D7_0213400) (Q7YTF7 1-343): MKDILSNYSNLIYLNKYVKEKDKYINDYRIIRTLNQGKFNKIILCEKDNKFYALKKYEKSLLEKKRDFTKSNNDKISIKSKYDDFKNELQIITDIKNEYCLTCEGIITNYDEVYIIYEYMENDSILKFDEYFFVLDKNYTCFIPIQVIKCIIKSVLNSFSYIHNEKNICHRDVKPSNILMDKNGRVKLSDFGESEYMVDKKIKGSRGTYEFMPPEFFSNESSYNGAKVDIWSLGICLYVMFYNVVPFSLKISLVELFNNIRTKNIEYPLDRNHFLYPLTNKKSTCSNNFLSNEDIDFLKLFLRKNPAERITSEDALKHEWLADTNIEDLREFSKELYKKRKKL

| SMILES | growth inhibition [1] | inhibition [2] | inhibition [3] [%] | growth inhibition [4] | outcome [5] | outcome [6] | outcome [7] | outcome [8] |
| --- | --- | --- | --- | --- | --- | --- | --- | --- |
| CCOc1ccc(Nc2cc(C)nc(Nc3ccc(OCC)cc3)n2)cc1 | 49% | 3% | 8 | 101% (active) | inactive | inactive | inactive | inactive |
| Cc1nc2c(=O)sc3ccccc3c2n1Cc1ccccc1 | 26% | -1% | 1 | 95% (active) | inactive | inactive | inactive | inactive |
| Cc1cccc2[nH]c(-c3cccc(-c4cccc(CN5CCN(c6ccncc6)CC5)c4)c3)nc12 | 96% (active) | 47% | -5 | 102% (active) | inactive | inactive | inactive | inactive |
| Cc1ccc(/C=C/C(=O)NCCCCCN2CCC(c3c[nH]c4ccccc34)CC2)cc1 | 7% | 36% | 0 | 86% (active) | inactive | inactive | inactive | inactive |
| Cc1cc(NN=Cc2ccccc2Cl)c2cc(F)ccc2n1 | 4% | 5% | -2 | 101% (active) | inactive | inactive | inactive | inactive |
| CCCCCCCN1CC[C@@H](CCCc2ccnc3ccc(OCCCCNC(N)=O)cc23)[C@@H](CC)C1 | 18% | 41% | -3 | 93% (active) | inactive | inactive | inactive | inactive |
| Cc1cc(N[C@@H](Cc2ccccc2)C(=O)NCc2cccc(F)c2)nc(NCCCOC(C)C)n1 | 94% (active) | 10% | -2 | 101% (active) | inactive | inactive | inactive | inactive |
| C[C@H]1CN(Cc2cccc(-c3cc(CNC(=O)c4cccc(CC5CCN(C)CC5)c4)ccc3F)c2)CCN1C | 99% (active) | 42% | 2 | 101% (active) | inactive | inactive | inactive | inactive |
| c1cc(-c2ccc(CNC3CC3)cc2)cc(-c2nc3ccccc3[nH]2)c1 | 8% | 17% | 1 | 96% (active) | inactive | inactive | inactive | inactive |
| Nc1ccc(-c2ccc(NC(=O)Nc3ccccc3)cc2)cn1 | 93% (active) | -3% | -1 | 91% (active) | inactive | inactive | inactive | inactive |
| Cc1cc(C(F)(F)F)n2nc(C(=O)N(Cc3cncn3Cc3ccccc3F)CC3CC3)cc2n1 | 100% (active) | -5% | 1 | 100% (active) | inactive | inactive | inactive | inactive |
| NC(=O)c1cccc(C(=O)Nc2cccc(-c3cccc(-c4nc5ccc(C(F)(F)F)cc5[nH]4)c3)c2)c1 | 85% (active) | 71% (active) | -5 | 100% (active) | inactive | inactive | inactive | inactive |
| Cc1cc(N)nc2ccc(-c3cccc(CN)c3)cc12 | 59% (active) | 2% | -8 | 101% (active) | inactive | inactive | inactive | inactive |
| CCC[C@@H]([C@@H](CC1CCCCC1)C(=O)N[C@@H](CCCCNS(C)(=O)=O)C(=O)Nc1nccs1)N(O)C=O | 74% (active) | -13% | -1 | 101% (active) | inactive | inactive | inactive | inactive |
| CCCC(C(=O)OCCNC)(c1ccccc1)c1ccccc1 | 96% (active) | 7% | 7 | 98% (active) | inactive | inactive | inactive | inactive |
| COc1ccc(-c2cccc(NC(=O)c3cccc(Cl)c3)c2)cc1CN(C)CCN(C)C | 73% (active) | 32% | 4 | 101% (active) | inactive | inactive | inactive | inactive |
| Cc1cc(NCc2ccccc2)nc(NCc2ccccc2)n1 | 18% | 21% | 5 | 91% (active) | inactive | inactive | inactive | inactive |
| CCc1cc2c(=O)c(-c3nc(C)cs3)c(N)oc2c(CN2CCCCC2)c1O | 97% (active) | -2% | 0 | 99% (active) | inactive | inactive | inactive | inactive |
| Cc1ccc(Oc2ccc(CNc3nc(Nc4cccc(F)c4)nc(Nc4cccc(F)c4)n3)cc2)cc1 | -2% | -5% | -2 | 86% (active) | inactive | inactive | inactive | inactive |
| Cc1cc(N[C@@H](Cc2ccccc2)C(=O)Nc2ccccc2)nc(NCCc2cccs2)n1 | 72% (active) | -1% | -1 | 100% (active) | inactive | inactive | inactive | inactive |

| SMILES | growth inhibition [1] | inhibition [2] | inhibition [3] [%] | growth inhibition [4] | outcome [5] | outcome [6] | outcome [7] | outcome [8] |
| --- | --- | --- | --- | --- | --- | --- | --- | --- |
| CON(C)C(=O)[C@@H](CCCCNC(=O)OCc1ccccc1)NC(=O)OC(C)(C)C | -1% | 5% | -4 | 98% (active) | inactive | inactive | inactive | inactive |
| CCOC(=O)c1cn(CC)c2cc(F)c(OC3C[C@@H]4CC[C@@]3(C)C4(C)C)cc2c1=O (stereo not given in full) | 70% (active) | -7% | -1 | 91% (active) | inactive | inactive | inactive | inactive |
| Cc1cc(Cl)c(Cl)cc1NC(=O)Nc1cccc(C(F)(F)F)c1 | 99% (active) | 1% | -1 | 93% (active) | inactive | inactive | inactive | inactive |
| COc1ccc(CNC2CCN(C)CC2)cc1-c1ccc(OC)c(S(=O)(=O)NCc2ccccc2)c1 | 95% (active) | 10% | 5 | 99% (active) | inactive | inactive | inactive | inactive |
| Cc1nc(-c2ccc(C#N)cc2)sc1C(=O)NCCCCN1CCC(c2ccc3c(c2OCCO)CCCC3)CC1 | 10% | 14% | 6 | 99% (active) | inactive | inactive | inactive | inactive |
| CC(C)Cc1ccc(N2CCN(CCCCNC(=O)c3ccc(NC(=O)c4cc(C(F)(F)F)cc(C(F)(F)F)c4)cc3)CC2)cc1 | 100% (active) | 15% | -3 | 100% (active) | inactive | inactive | inactive | inactive |
| O=C(/C=C/c1ccc(Cl)c(Cl)c1)NCCCCCN1CCC(n2c(=O)[nH]c3ccccc32)CC1 | -1% | 38% | 2 | 97% (active) | inactive | inactive | inactive | inactive |
| CCCCc1cc(NCC)nc(Nc2ccc(OC)cc2)n1 | 32% | 30% | -4 | 85% (active) | inactive | inactive | inactive | inactive |
| COc1ccc2c(c1)CC(CNC[C@H](O)c1cccc(Cl)c1)CC2 (stereo not given in full) | 73% (active) | 1% | 7 | 94% (active) | inactive | inactive | inactive | inactive |
| O=C(NC1CCCCC1)N(Cc1ccccc1-c1ccc(CNCCc2ccccc2)cc1)C1CCN(Cc2ccccc2)CC1 | 92% (active) | 96% (active) | -6 | 90% (active) | inactive | inactive | inactive | inactive |
| COc1ccc2nc3cc(Cl)ccc3c(NCCN(C)C)c2c1 | 100% (active) | 4% | -2 | 102% (active) | inactive | inactive | inactive | inactive |
| COc1ccccc1CCNc1ncc(F)c(N[C@@H](Cc2ccccc2)C(=O)NCCc2ccccc2)n1 | 83% (active) | 7% | -2 | 90% (active) | inactive | inactive | inactive | inactive |
| COc1cccc(CNC(=O)c2ccnc(-c3cccc(CN(C)C4CCN(C)CC4)c3)c2)c1 | 46% | 19% | -1 | 100% (active) | inactive | inactive | inactive | inactive |
| COc1ccc(CN(C)CCCc2ccc(NC(=O)c3cccc4c(=O)c5ccccc5[nH]c34)cc2)cc1OC | 54% (active) | 77% (active) | -1 | 99% (active) | inactive | inactive | inactive | inactive |
| CCN1CCC(N(Cc2ccc(-c3ccc(C(F)(F)F)cc3)cc2)C(=O)Cn2c(CCc3cccc(F)c3F)nc(=O)c3ccccc32)CC1 | 95% (active) | 99% (active) | 3 | 95% (active) | inactive | inactive | inactive | inactive |
| O=C(Cc1cnc[nH]1)Nc1cccc(-c2ccc(-c3nc4ccccc4[nH]3)cc2)c1 | 72% (active) | 7% | -1 | 99% (active) | inactive | inactive | inactive | inactive |
| COc1ccc2nccc([C@@H](O)CN3CCC(NCc4cc5oc(=O)n(C)c5cc4F)CC3)c2c1 | 72% (active) | -3% | -2 | 99% (active) | inactive | inactive | inactive | inactive |
| CNC(=O)c1cnc(Nc2ccc(OCC(O)CN(C)C)cc2)nc1Nc1cccc([N+](=O)[O-])c1 (stereo not given) | 94% (active) | 52% (active) | -1 | 100% (active) | inactive | inactive | inactive | inactive |
| CN1CCN(CC(=O)Nc2cccc(-c3ccc(-c4nc5ccc(F)cc5[nH]4)cc3)c2)CC1 | 98% (active) | 20% | 6 | 101% (active) | inactive | inactive | inactive | inactive |
| O=C(Nc1ccc(-c2cccc(-c3nc4ccc(F)cc4[nH]3)c2)cc1)Nc1ccc(Cl)c(Cl)c1 | 24% | 68% (active) | 3 | 99% (active) | inactive | inactive | inactive | inactive |
